Source: PubChem BioAssay AID2810 (NMMLSC, 2010)
Among all 1,200 compounds or so, about 65 (5%) were called active. This is one part of a sample in which actives are shown more often than they occur.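 The calls were made as follows: active = at either tested dose, response and 90th-percentile vesicle-stain brightness of CD8 cells under set limits and under 9% cells vesicle-bound; inactive = the rest.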

Assay: modulators of CD8 T cell-vesicle binding, confirmation, cherry-picked primary hits, two concentrations (AID 2810);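 also: lower values mean blocking of vesicle binding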;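 as to percent response (vesicle binding): ratio of mean FL2 vesicle stain of CD8+ cells to that row's control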
Details: 2C CD8+ T cell-vesicle binding, flow cytometry; for double positive events: CD8+/vesicle+ events
[1] = at 15.4 µM, stronger effect = lower value

SMILES | double positive events (at 7.7 µM) | double positive events [1] | percent response (vesicle binding) [1] | percent response (vesicle binding) (response, at 7.7 µM)
COc1ccc(C(=O)NNC(=O)CSc2nnnn2C)cc1 | 13.8% | 1.8% | 19.1% (active) | 160%
CCC(C)c1ccc(NC(=O)NCc2cccnc2)cc1 (stereo not drawn) | 8.6% | 27.9% | 260% (inactive) | 356%
CCC(C(=O)Nc1ccccc1)c1ccccc1 (stereo not drawn) | 6.9% | 21.7% | 199% (active) | 59.2%
COc1ccc(S(=O)(=O)N(C)c2ccc(C(=O)NCC3CCCO3)cc2)cc1OC (stereo not drawn) | 21.6% | 13.3% | 226% (inactive) | 413%
CCCNC(=O)c1nc2ncc(Br)cn2n1 | 15.3% | 1% | 43% (active) | 231%
O=C(COc1ccccc1)Nc1cc(S(=O)(=O)N2CCOCC2)ccc1N1CCCC1 | 28.3% | 4.1% | 138% (inactive) | 164%
Cc1ccccc1/C(N)=N/OC(=O)c1cccs1 | 12.4% | 17.9% | 190% (inactive) | 217%
COc1cc(C(C)=O)ccc1O | 24% | 6.3% | 114% (inactive) | 362%
COc1ccc(Br)cc1CN(C)C(=O)c1ccc2c(c1)NC(=O)C(C)S2 (stereo not drawn) | 38.9% | 17.5% | 221% (inactive) | 368%
O=C(Cc1cccc(NC(=O)C2CCCN(C(=O)C3CC3)C2)c1)Nc1cccc(C(=O)N2CCCC2)c1 (stereo not drawn) | 25% | 13.2% | 338% (inactive) | 438%
NC(=O)NC(=O)COC(=O)CN1C(=O)C2CCCCC2C1=O (stereo not drawn) | 15.9% | 33.3% | 345% (inactive) | 151%
CCOC(=O)C1(Cc2cccc(OC)c2)CCN(Cc2ccc3c(c2)OCCO3)CC1 | 13% | 17.1% | 114% (inactive) | 148%
O=C(NCC1CCCCC1)c1cccc(S(=O)(=O)N2CCCC2)c1 | 8.6% | 8.5% | 104% (inactive) | 305%
O=C1CC(c2nc3ccccc3[nH]2)CN1Cc1ccccc1 (stereo not drawn) | 17.2% | 4.3% | 50.8% (active) | 341%
CS(=O)(=O)c1cccc(-c2csc(N3CCC(C(N)=O)CC3)n2)c1 | 18.3% | 37.8% | 182% (inactive) | 192%
O=C(Nc1ccccc1C(=O)OCC(=O)c1c[nH]c2ccccc12)c1ccco1 | 19.2% | 23.2% | 289% (inactive) | 174%
COc1ccccc1CNC(=O)c1ccc(N(C)S(=O)(=O)c2ccc(C)cc2)cc1 | 17.5% | 5.4% | 41.2% (active) | 152%
O=C(N/N=C/c1ccc(OCc2ccccc2)cc1)c1cccs1 | 12.1% | 18.5% | 272% (inactive) | 428%
Cc1ccsc1C(=O)OCC(=O)N1CCN(c2ccccc2)CC1 | 17.9% | 27% | 263% (inactive) | 143%
CC(=O)Nc1ccc(S(=O)(=O)NC2CCSc3ccccc32)cc1 (stereo not drawn) | 13.6% | 10.4% | 146% (inactive) | 238%
CN(C)S(=O)(=O)c1ccc(NC(=O)c2ccc([N+](=O)[O-])cc2)cc1 | 25.4% | 22.8% | 217% (inactive) | 312%
CCOc1ccccc1NC(=O)c1ccc(F)c(S(=O)(=O)N2CCC3(CC2)OCCO3)c1 | 16.8% | 14.7% | 94.2% (inactive) | 132%
O=C(NN1C(=O)C2C3C=CC([C@H]4CC34)[C@@H]2C1=O)c1ccc(Br)cc1 (stereo partly drawn) | 33.5% | 31.2% | 590% (inactive) | 1000%

SMILES | double positive events (at 7.7 µM) | double positive events [1] | percent response (vesicle binding) [1] | percent response (vesicle binding) (response, at 7.7 µM)
O=C(NCCO)/C(=C\c1ccc(Br)cc1)NC(=O)c1cccs1 | 6.9% | 24.7% | 683% (inactive) | 70.4%
Cc1cccc(C(=O)OCC(=O)Nc2ccc3c(c2)OCCO3)c1O | 10.2% | 29.9% | 717% (inactive) | 113%
CCN1CCN(c2ccc(NC(=O)c3cc4ccccc4cc3OC)cc2C)CC1 | 21.2% | 1.8% | 55.9% (active) | 373%
COc1ccc(C(=O)OCC(=O)NC(=O)NC2CCCC2)c(O)c1 | 13.7% | 9.4% | 148% (inactive) | 254%
CC1CCN(S(=O)(=O)c2csc(C(=O)Nc3ccccc3)c2)CC1 | 33.2% | 23.8% | 579% (inactive) | 415%
O=C(Nc1ccccc1C(=O)NCc1cccnc1)c1ccccc1Cl | 25.8% | 14.2% | 202% (inactive) | 364%
Nc1ccccc1C(=O)N/N=C1\C2CN3CCN(C2)CC1(c1ccccc1)C3 | 20% | 18.6% | 176% (inactive) | 839%
CC(=O)c1ccc(Nc2cc(C)nc3nc(C)nn23)cc1 | 10.4% | 19.9% | 90.9% (inactive) | 189%
CCNC(=O)CSc1nc(-c2ccccc2)cs1 | 25.1% | 14.3% | 215% (inactive) | 240%
COc1ccc(CNC(=O)COC(=O)CCN2C(=O)C3CC=CCC3C2=O)cc1OC (stereo not drawn) | 41.8% | 29.1% | 307% (inactive) | 239%
O=C(Nc1nc2ccccc2n1CCN1CCOCC1)c1ccc(Cn2cc([N+](=O)[O-])cn2)o1 | 23.6% | 23.8% | 145% (inactive) | 260%
CCCCn1c(-c2ccccc2)nnc1-c1ccccc1 | 37.8% | 9.3% | 150% (inactive) | 219%
O=C(CN1C(=O)C2CCCN2C(=O)c2ccccc21)Nc1ccccc1-n1cccc1 (stereo not drawn) | 5.8% | 12.2% | 354% (inactive) | 425%
Cc1ccccc1N=C1SC(CC(=O)Nc2ccc3ccccc3c2)C(=O)N1Cc1ccccn1 (stereo not drawn) | 8.6% | 25.6% | 157% (inactive) | 148%
CCOc1ccccc1NC(=O)c1ccc(CN2CCc3ccccc3C2)cc1 | 11.5% | 30% | 739% (inactive) | 110%
CN(CC(=O)Nc1cccc(F)c1)C(=O)c1ccc(S(=O)(=O)N2CCCC2)cc1 | 28.6% | 10.5% | 176% (inactive) | 275%
COc1ccc(CNc2nnnn2C)cc1 | 28.6% | 12.4% | 192% (inactive) | 376%
COc1ccc(C2(O)CCN(CCCCOc3ccccc3)CC2)cc1 | 12.9% | 31.8% | 292% (inactive) | 174%
Cc1c(C(=O)NCCSCc2c(F)cccc2Cl)cnn1-c1ccc(Cl)cc1 | 19.9% | 1.6% | 26.4% (active) | 229%
CCCCN(C(=O)COC(=O)c1ccc(C=O)cc1)c1c(N)n(CCC)c(=O)[nH]c1=O | 9.2% | 13.1% | 406% (inactive) | 335%
NC(=O)CCS(=O)(=O)CCN1CCN(S(=O)(=O)c2ccc3c(c2)CCC3)CC1 | 17.1% | 7.7% | 43.5% (active) | 183%
O=C(COc1ccccc1)NNC(=O)c1ccc(Cl)cc1 | 27.8% | 8% | 220% (inactive) | 616%
O=C(c1ccco1)N1CCN(c2ncccn2)CC1 | 27.2% | 11.7% | 199% (inactive) | 331%

SMILES | double positive events (at 7.7 µM) | double positive events [1] | percent response (vesicle binding) [1] | percent response (vesicle binding) (response, at 7.7 µM)
CN(Cc1ccccc1)C(=O)c1ccc(NC(=O)Cc2cccc(NC(=O)C3CCCN(C(=O)C4CCC4)C3)c2)cc1 (stereo not drawn) | 7.8% | 4.3% | 54.8% (active) | 219%
COc1ccc(CNC(=O)c2cccnc2SC)cc1OC | 9.3% | 2% | 29.8% (active) | 180%
O=C(c1c[nH]c2ccccc12)N1CCN(Cc2ccccc2)CC1 | 13.7% | 10.6% | 47.9% (inactive) | 181%
CN1CCN(c2oc(-c3ccc([N+](=O)[O-])cc3)nc2C#N)CC1 | 8.5% | 9.4% | 143% (inactive) | 149%
Cc1cccc(OCC(=O)NC(Cc2ccccc2)C(=O)O)c1 (stereo not drawn) | 7.7% | 11.5% | 295% (inactive) | 136%
C=CCN1C(=O)c2ccc(C(=O)N3CCN(S(=O)(=O)c4cccc(Cl)c4)CC3)cc2C1=O | 12.4% | 26.8% | 118% (inactive) | 125%
Cc1cc2ncn(C(=O)N3CCCCCC3)c2cc1C | 6.8% | 21.3% | 112% (inactive) | 241%
COc1ccc(NC(=O)CC2C(=O)N(Cc3ccccc3)C(=S)N2CCN2CCOCC2)cc1 (stereo not drawn) | 13% | 0.6% | 20% (active) | 196%
CCCN1CCN(CCCNC(=O)c2cc3c(s2)-c2ccccc2OC3)CC1 | 22.7% | 9.3% | 171% (inactive) | 229%
CC1c2ccsc2CCN1C(=O)NC(=O)c1ccc(Cl)cc1 (stereo not drawn) | 20.6% | 18.4% | 185% (inactive) | 486%
CCOC(=O)c1cnc2nc(C)nn2c1N | 10.5% | 10.6% | 70.8% (inactive) | 113%
Cc1ccc(S(=O)(=O)N(C)CC(=O)Nc2nc3ccccc3s2)cc1 | 30.7% | 26.8% | 351% (inactive) | 371%
CCN(CC)CCNC(=O)CCCNC(=O)Cn1cnc2sc(C)c(C)c2c1=O | 39.3% | 4.7% | 131% (inactive) | 375%
O=C(O)CCc1ccc(S(=O)(=O)N2CCOCC2)cc1 | 20.5% | 28.7% | 274% (inactive) | 233%
COc1ccc(NS(=O)(=O)c2cc(NC(=O)C3CC3)ccc2N2CCCCC2)cc1 | 9.3% | 3.4% | 36.1% (active) | 138%
CCOc1ccc(CCNC(=O)c2cccc(-n3cnnn3)c2)cc1OCC | 7.9% | 4.2% | 39.3% (active) | 237%
Cc1cc(C(=O)COC(=O)Cc2ccc(Cl)cc2)c(C)n1C | 13.6% | 22.5% | 160% (inactive) | 226%
c1csc(-c2nc3ccccc3[nH]2)c1 | 38.6% | 18.6% | 255% (inactive) | 233%
Cc1sc(NC(=O)CN2CCOCC2)c(C#N)c1C | 10.4% | 29% | 344% (inactive) | 364%
CCOC(=O)C1CCCN(S(=O)(=O)c2ccc(F)c(C(=O)Nc3ccc(F)c(F)c3)c2)C1 (stereo not drawn) | 13.5% | 23.8% | 153% (inactive) | 105%
CCOC(=O)C1CCCN(c2cc(=O)n(-c3ccccc3Cl)c(=O)[nH]2)C1 (stereo not drawn) | 10.2% | 2.3% | 18.2% (active) | 131%
